According to PubChem BioAssay (Tox21):
Results filed as inconclusive are left out. A call without a number means that no potency is given here. Calls of active or inactive are those of the source. The call rests on the fitted dose curve; in most records, active means well fitted inhibition curve with a large enough effect in the signal ratio in the repeat runs; inconclusive means weak or mixed curves, or effect the other way; inactive means flat fitted curve, though single readings scatter; the % refers to the signal ratio.

Assay: qHTS assay for small molecule disruptors of the mitochondrial membrane potential (AID 720635)
Details: HepG2 mitochondrial membrane potential, Mito-MPS dye ratio; series mostly up to 83.2 µM
Description: U.S. Tox21 Program National Center for Advancing Translational Sciences [NCATS] NIH Chemical Genomics Center [NCGC] U.S. Environmental Protection Agency [EPA] National Institutes of Environmental Health Sciences [NIEHS] National Toxicology Program [NTP] U.S. Food and Drug Administration [FDA] Tox21 Assay Overview: Mitochondrial membrane potential (MMP), one of the parameters for mitochondrial function, is generated by mitochondrial electron transport chain that creates an electrochemical gradient by a series of redox reactions. This gradient drives the synthesis of ATP, a crucial molecule for various cellular processes. Measuring MMP in living cells is commonly used to assess the effect of chemicals on mitochondrial function. […] The dye accumulates in the mitochondria of healthy cells as aggregates, with red fluorescence. The mitochondrial potential collapses and the dye can no longer accumulate in the mitochondria and remains in the cytoplasm in monomers, with green fluorescence.
Tox21 Assay Protocol Summary: 2,000 HepG2 cells in 5 uL/well were dispensed into black, clear-bottom 1536-well plates using a Multidrop Combi (Thermo Scientific) dispenser. The assay plates were incubated overnight at 37C to allow cells to attach to the wells, followed by the transfer of 23 nL compound or DMSO vehicle by a pin tool (Kalypsys). The plates were incubated for 1 hr at 37C and 5% CO2, followed by the addition of 5 uL of 2X Mito-MPS dye (BD Biosciences) into each well using Flying Reagent Dispenser (Aurora Discovery) and then following 30 min incubation at 37C. Fluorescence intensity (490nm excitation and 535nm emission for monomers; and 540nm excitation and 590nm emissions for aggregates) was measured using an Envision plate reader.
Potency means the concentration at half of the fitted maximal effect.

SMILES | Potency
CCC1CCC(CCC(=O)O)C1 (stereo not given) | inactive
Nc1ccc(N=Nc2ccc(N)cc2)cc1 | 6.85 µM (active)
C=C(C)c1ccccc1 | inactive
CC(=O)C(=O)CC(C)C | inactive
C=CC(=O)NC(C)C | inactive
CCN(CC)C(=O)N1CCN(C)CC1 | inactive
CC(O)Cn1cnc2c1c(=O)n(C)c(=O)n2C (stereo not given) | inactive
C1CCCCC1 | inactive
CC(=O)NCCO | inactive
O=C1OC(=O)c2c(Br)c(Br)c(Br)c(Br)c21 | inactive
Nc1cccc2c(N)cccc12 | 0.864 µM (active)
Cc1ccc2c(c1)CCCN2 | inactive
FC(F)(F)C(F)(F)C(F)(F)C(F)(F)CCI | inactive
O=C(O)CCC(=O)OC[C@@H](NC(=O)C(Cl)Cl)[C@H](O)c1ccc([N+](=O)[O-])cc1 | inactive
Cc1ccc(S(=O)(=O)NC(=O)NC2CCCCC2)cc1 | inactive
O=c1[nH]c2cc(C(F)(F)F)c(N3CCOCC3)cc2n(CP(=O)(O)O)c1=O | inactive
CCC(=O)OCc1ccc(OC)cc1 | inactive
CC(C)(C)S | inactive
BrC(Br)C(Br)Br | inactive
O=C1[C@@H]2[C@H]3CC[C@H](C3)[C@@H]2C(=O)N1CCCCN1CCN(c2ncccn2)CC1 | inactive

SMILES | Potency
COc1ccc(C2C(=O)c3ccccc3C2=O)cc1 | inactive
COc1ccc(/C=C/C(=O)c2ccc(OC)cc2OC)cc1 | 13.3 µM (active)
CC1CCC(C(C)CS)CC1S (stereo not given) | inactive
CC(=O)OCCC(C)CC(C)(C)C (stereo not given) | inactive
COc1ccc(N)c([N+](=O)[O-])c1 | inactive
Cc1ccc(NC(=O)N(C)C)cc1NC(=O)N(C)C | inactive
CCN(CC)CCNC(=O)c1cc(Cl)c(N)cc1OC | inactive
CC[C@@H](CO)NCCN[C@@H](CC)CO | inactive
Cc1cn([C@H]2C[C@H](F)[C@@H](CO)O2)c(=O)[nH]c1=O | inactive
c1ccc2sc(SSc3nc4ccccc4s3)nc2c1 | inactive
O=C(c1ccccc1)C1CCC1 | inactive
CC(C)c1ccc(C#N)cc1 | inactive
CC(=O)N[C@@H](Cc1ccc(O)cc1)C(=O)O | inactive
CCCCCCCCCCCCCCN(C)C | inactive
O=C1c2ccccc2C(=O)c2c(O)ccc(O)c21 | 3.06 µM (active)
CC(=O)OCC1=C(C(=O)O)N2C(=O)[C@@H](NC(=O)CSc3ccncc3)[C@H]2SC1 | inactive
CCOC(=O)c1ccc(NC(=O)CN2CCCCC2)cc1 | inactive
SCCc1cnccn1 | inactive
COc1ccc2nc(S(=O)Cc3ncc(C)c(OC)c3C)[nH]c2c1 (stereo not given) | inactive
Oc1ccc2c(c1)Cc1ccccc1-2 | 27.3 µM (active)
